Calls of active or inactive are those of the source.
Columns and labels:
[1] = E. coli DRC41 culture turbidity changes, primary screen, E. coli filamentation inducer project, strain DRC41, OD650, 48 h (AID 1152);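 further: E. coli MC1000 strain DRC41 lacking acrAB efflux pump and sulA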; settings: E. coli DRC41 (acrAB sulA), higher = more signal, called active from +8 up or from −8 down
[2] = small-molecule binders of probe aLefty1, primary screen, biochemical, small-molecule microarray, 635/667 nm fluorescence (AID 1153); settings: higher = more signal;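 further: score merges spot fluorescence with signal-to-noise ratio from the scanned slide images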
[3] = PSAC antagonists in infected red cells, primary screen, cell-based, P. falciparum Indochina, OD700, 1 h (AID 1154); settings: P. falciparum Indochina infected RBC osmotic lysis, higher = more signal, called active from +8 up or from −8 down
[4] = PSAC antagonists in infected red cells, primary screen, cell-based, P. falciparum Indochina, OD700, 2 h (AID 1155);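 further: lysis reports solute entry through the parasite surface anion channel PSAC; channel blockers reduce lysis of infected cells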; settings: P. falciparum Indochina infected erythrocytes, osmotic lysis OD700; higher = more signal, called active from +8 up or from −8 down
[5] = osmotic lysis modulators in infected erythrocytes, primary screen, PSAC antagonist project, cell-based, P. falciparum Indochina, OD700, 3 h (AID 1156); settings: higher = more signal, called active from +8 up or from −8 down
[6] = PSAC antagonists in infected red cells, primary screen, cell-based, P. falciparum Indochina, OD700, 18 h (AID 1157); settings: P. falciparum Indochina infected erythrocytes, osmotic lysis OD700, 18 h; higher = more signal, called active from +8 up or from −8 down
[7] = modulators of S6 phosphorylation in cells, primary screen, cell-based, A549, cytoblot, luminescence, serum-stimulated (AID 1158); settings: A549 phospho-S6 cytoblot, 5 h, higher = more signal;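 further: serum-stimulated A549 lung adenocarcinoma cells; signal is phosphorylated S6 detected by cytoblot immunostaining with HRP secondary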
[8] = target: NADPH oxidase 2 (Homo sapiens) (UniProt P04839); experiment: NOX2-dependent H2O2 signal modulators, primary screen, NOX inhibitor project, cell-based, HEK293-NOX2, PMA-stimulated, Amplex Red fluorescence (AID 1159); settings: 45 min, higher = more signal, called active from +8 up or from −8 down; further: test concentration not given here
[9] = target: NADPH oxidase 4 (Homo sapiens) (UniProt Q9NPH5); experiment: NOX4-dependent H2O2 signal modulators, primary screen, NOX inhibitor project, cell-based, HEK293-NOX4, tetracycline-induced, Amplex Red fluorescence (AID 1160); settings: 45 min, higher = more signal, called active from +8 up or from −8 down
[10] = target: NADPH oxidase 5 (Homo sapiens) (UniProt Q96PH1); experiment: NOX5-dependent H2O2 signal modulators, primary screen, NOX inhibitor project, cell-based, HEK293-NOX5, Amplex Red fluorescence (AID 1161); settings: HEK293-NOX5, ionomycin, 45 min, higher = more signal
[11] = A549 cell viability effects, profiling panel, calcein-AM fluorescence, 48 h, basal (AID 1162); settings: higher = more signal; further: test concentration not given here
[12] = adipocyte viability effects, profiling panel, cell-based, 3T3-L1 adipocytes, calcein-AM fluorescence, 48 h, basal (AID 1163); settings: 3T3-L1 adipocytes viability, higher = more signal; further: test concentration not given here
[13] = HepG2 cell viability effects, profiling panel, calcein-AM fluorescence, 48 h, basal (AID 1164); settings: higher = more signal; further: test concentration not given here
[14] = MM1S cell viability effects, profiling panel, calcein-AM fluorescence, 48 h, basal (AID 1165); settings: higher = more signal;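 further: viability of MM1S multiple myeloma cells under basal unstimulated conditions; test concentration not given here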
[15] = basal RPMI8226 viability, no added stimulus, profiling panel, cell-based, calcein-AM fluorescence, 48 h, PK04 Diversity Set (AID 1166); settings: RPMI8226 myeloma viability, higher = more signal;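 further: cells grown under basal conditions without added stimulus; test concentration not given here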
[16] = basal HepG2 mitochondrial membrane potential changes, profiling panel, cell-based, JC-1 fluorescence, 24 h, 100 nL compound (AID 1167); settings: higher = more signal; further: test concentration not given here
[17] = basal 3T3-L1 adipocyte mitochondrial potential changes, profiling panel, cell-based, JC-1 fluorescence, 3T3-L1 adipocytes, 24 h, 100 nL compound (AID 1168); settings: JC-1 mitochondrial fluorescence, higher = more signal, called active from +8 up or from −8 down; further: test concentration not given here
[18] = basal RPMI8226 mitochondrial membrane potential changes, profiling panel, cell-based, JC-1 fluorescence, 24 h, 100 nL compound (AID 1169); settings: RPMI8226 myeloma, JC-1 mitochondrial potential fluorescence, higher = more signal; further: test concentration not given here
[19] = basal MM1S mitochondrial membrane potential changes, profiling panel, cell-based, JC-1 fluorescence, 24 h, 100 nL compound (AID 1170); settings: higher = more signal; further: test concentration not given here
[20] = A549 lung cancer cell viability effects, profiling panel, resazurin fluorescence, 24 h, PK04 Diversity Set (AID 1171); settings: higher = more signal, called active from +8 up or from −8 down; further: test concentration not given here

NADPH oxidase 2 (Homo sapiens), sequence (P04839 whole entry, looked up): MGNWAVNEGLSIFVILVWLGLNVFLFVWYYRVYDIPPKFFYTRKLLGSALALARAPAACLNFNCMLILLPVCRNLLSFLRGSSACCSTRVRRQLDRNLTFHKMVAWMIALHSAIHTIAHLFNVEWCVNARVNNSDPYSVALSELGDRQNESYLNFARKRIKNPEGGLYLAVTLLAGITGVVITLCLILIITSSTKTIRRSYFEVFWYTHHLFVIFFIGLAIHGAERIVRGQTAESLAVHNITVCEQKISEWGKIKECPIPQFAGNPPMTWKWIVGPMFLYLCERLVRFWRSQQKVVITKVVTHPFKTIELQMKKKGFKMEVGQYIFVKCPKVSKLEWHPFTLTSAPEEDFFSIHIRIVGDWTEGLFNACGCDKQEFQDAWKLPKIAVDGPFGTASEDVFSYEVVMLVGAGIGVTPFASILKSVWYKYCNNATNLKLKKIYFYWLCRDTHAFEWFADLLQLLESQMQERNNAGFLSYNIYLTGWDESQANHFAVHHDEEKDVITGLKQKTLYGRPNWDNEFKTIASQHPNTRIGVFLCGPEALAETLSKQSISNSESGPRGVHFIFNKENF
NADPH oxidase 5 (Homo sapiens), sequence (Q96PH1 whole entry, looked up): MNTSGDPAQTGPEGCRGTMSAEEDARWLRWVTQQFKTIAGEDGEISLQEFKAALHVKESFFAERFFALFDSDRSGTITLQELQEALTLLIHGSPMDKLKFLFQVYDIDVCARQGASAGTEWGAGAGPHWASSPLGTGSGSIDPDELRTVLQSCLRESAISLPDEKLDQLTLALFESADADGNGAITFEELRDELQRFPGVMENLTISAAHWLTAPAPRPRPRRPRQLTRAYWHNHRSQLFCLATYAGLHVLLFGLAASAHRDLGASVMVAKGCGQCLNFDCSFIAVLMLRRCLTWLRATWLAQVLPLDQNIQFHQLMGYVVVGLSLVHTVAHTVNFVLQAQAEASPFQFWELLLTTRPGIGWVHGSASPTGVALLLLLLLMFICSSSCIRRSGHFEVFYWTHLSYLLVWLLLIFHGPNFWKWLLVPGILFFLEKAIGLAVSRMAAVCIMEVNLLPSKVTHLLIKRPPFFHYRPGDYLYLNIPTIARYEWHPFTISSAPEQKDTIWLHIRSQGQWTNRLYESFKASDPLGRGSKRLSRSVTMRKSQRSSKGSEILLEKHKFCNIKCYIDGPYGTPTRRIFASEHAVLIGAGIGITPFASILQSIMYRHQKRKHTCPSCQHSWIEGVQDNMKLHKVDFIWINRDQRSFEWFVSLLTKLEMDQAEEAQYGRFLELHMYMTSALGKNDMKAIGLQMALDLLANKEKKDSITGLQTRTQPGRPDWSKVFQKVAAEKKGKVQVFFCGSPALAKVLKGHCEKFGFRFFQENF
NADPH oxidase 4 (Homo sapiens), sequence (Q9NPH5 whole entry, looked up): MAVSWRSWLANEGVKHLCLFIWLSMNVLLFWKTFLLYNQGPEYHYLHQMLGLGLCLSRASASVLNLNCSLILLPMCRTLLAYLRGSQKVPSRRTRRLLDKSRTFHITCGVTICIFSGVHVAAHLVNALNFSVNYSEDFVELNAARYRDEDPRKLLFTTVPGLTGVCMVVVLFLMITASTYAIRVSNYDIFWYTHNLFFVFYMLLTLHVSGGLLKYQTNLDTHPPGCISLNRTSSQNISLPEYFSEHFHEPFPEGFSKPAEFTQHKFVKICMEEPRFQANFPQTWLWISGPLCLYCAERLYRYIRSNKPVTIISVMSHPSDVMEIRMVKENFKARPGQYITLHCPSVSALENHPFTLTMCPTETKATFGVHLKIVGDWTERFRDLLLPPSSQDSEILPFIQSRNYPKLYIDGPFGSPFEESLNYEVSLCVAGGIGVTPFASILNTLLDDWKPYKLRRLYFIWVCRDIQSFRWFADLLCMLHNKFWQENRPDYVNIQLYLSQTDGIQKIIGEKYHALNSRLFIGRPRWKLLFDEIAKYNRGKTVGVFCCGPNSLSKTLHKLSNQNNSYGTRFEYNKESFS

| Compound | z-score [1] | composite z-score [2] | z-score [3] | z-score [4] | z-score [5] | z-score [6] | z-score [7] | z-score [8] | z-score [9] | z-score [10] | z-score [11] | z-score [12] | z-score [13] | z-score [14] | z-score [15] | z-score [16] | z-score [17] | z-score [18] | z-score [19] | z-score [20] |
| --- | --- | --- | --- | --- | --- | --- | --- | --- | --- | --- | --- | --- | --- | --- | --- | --- | --- | --- | --- | --- |
| C=C(/C(=C/C[C@H](OC(=O)c1ccncc1)c1ccc(OCCO)cc1)c1cnc2ccccc2c1)C(C)C | -0.592 (inactive) | 0.188 | 18.5 (active) | 3.04 (inactive) | 1.11 (inactive) | 0.724 (inactive) | -0.288 | -0.513 (inactive) | -0.346 (inactive) | -0.699 | 1.31 | -0.122 | 0.0253 | -2.75 | -0.294 | 0.92 | -0.69 (inactive) | -0.815 | -0.0967 | 0.58 (inactive) |
| O=C1C[C@@H](O)[C@@H](O)[C@@H]2[C@@H]3C(=O)N(C4CCCCC4)C(=O)[C@@H]3CC[C@H]12 | -0.246 (inactive) | -0.103 | 1.27 (inactive) | 0.775 (inactive) | -0.059 (inactive) | 0.423 (inactive) | 0.403 | -1.6 (inactive) | 0.386 (inactive) | -0.883 | 0.18 | 0.0589 | 0.0702 | -0.148 | -0.189 | -0.401 | -0.364 (inactive) | 0.0892 | -0.354 | 0.386 (inactive) |
| CCc1cc2c(nc1CC)CCN(CCC(C)=NOC[C@@H](O)COCc1ccco1)C2 | 0.538 (inactive) | 1.09 | 2.3 (inactive) | -0.0282 (inactive) | 0.0761 (inactive) | 0.147 (inactive) | -0.659 | -0.566 (inactive) | 0.162 (inactive) | 1.84 | 0.902 | 0.592 | 0.526 | -0.548 | -0.862 | 1.44 | -0.901 (inactive) | -0.824 | 0.581 | -0.527 (inactive) |
| COc1ccc(O[C@H]2C=C[C@@H](c3ccccc3)O[C@@H]2COC(=O)CCC(C)=NOCC[C@@H]2C=C[C@H](OC(C)=O)[C@@H](COC(C)=O)O2)cc1 | -0.445 (inactive) | -0.0176 | 8.07 (active) | 1.2 (inactive) | 1 (inactive) | 0.588 (inactive) | -0.268 | -1.64 (inactive) | -0.327 (inactive) | -2.19 | -0.284 | -0.699 | -0.1 | -0.919 | -0.112 | -0.359 | 0.0763 (inactive) | -0.55 | -0.522 | 0.369 (inactive) |
| C#C[C@@H](CC)O[Si](C#Cc1ccc(Oc2ccccc2)cc1)(C(C)C)C(C)C | -0.49 (inactive) | 0.0404 | 0.788 (inactive) | 1.4 (inactive) | -1.4 (inactive) | 0.335 (inactive) | -0.724 | 0.278 (inactive) | -0.366 (inactive) | -1.51 | -2.96 | -1.01 | -2.63 | -2.97 | -4.2 | -2.29 | -0.068 (inactive) | -0.291 | -1.11 | -0.936 (inactive) |
| [N-]=[N+]=NCc1ccccc1[C@@H]1OC(c2ccc(OCCCO)cc2)=N[C@]1(Cc1ccccc1)C(=O)N1CCOCC1 | 0.854 (inactive) | 0.904 | 16.7 (active) | 2.9 (inactive) | 2.49 (inactive) | 1.01 (inactive) | 0.131 | -1.85 (inactive) | -0.253 (inactive) | -1.21 | 0.307 | 0.146 | 1.45 | -1.2 | -0.275 | 0.787 | 1.05 (inactive) | -1.39 | -1.13 | -1.14 (inactive) |
| COCCOC(=O)N1C(=O)[C@@]2(c3cc(C#CC4(O)CCCCCC4)ccc31)[C@H](C(=O)N1CCN(c3ncccn3)CC1)[C@H]1C(=O)O[C@H](c3ccccc3)[C@H](c3ccccc3)N1[C@@H]2c1ccc(OCCO)cc1 | 1.74 (inactive) | 0.485 | 11.7 (active) | 2.25 (inactive) | 1.35 (inactive) | 1.19 (inactive) | 0.372 | 1.69 (inactive) | -0.754 (inactive) | 1.24 | 0.514 | 1.48 | -0.118 | 0.0759 | -1.9 | -0.866 | -0.224 (inactive) | -0.479 | -0.653 | -0.49 (inactive) |
| CC(C)[C@@H](OCc1ccccc1)[C@H](C)C=NOC[C@@H](C)[C@H](OCc1ccccc1)C(C)C | 0.52 (inactive) | 0.233 | 0.641 (inactive) | 0.369 (inactive) | -0.423 (inactive) | -0.222 (inactive) | -0.591 | -0.537 (inactive) | -0.184 (inactive) | -0.948 | 0.243 | -0.231 | -0.661 | 0.27 | 0.0507 | -0.245 | -0.149 (inactive) | 0.0367 | -0.0858 | -0.689 (inactive) |
| CCOC(=O)C1=CC[C@H]2C(=O)N(CC)C(=O)[C@@H]12 | -0.457 (inactive) | -0.0412 | 1.09 (inactive) | 1.21 (inactive) | 0.253 (inactive) | 0.804 (inactive) | -0.45 | -0.0988 (inactive) | 0.484 (inactive) | 0.829 | -0.148 | 0.0888 | -0.622 | -0.0999 | 0.0317 | -0.342 | -0.362 (inactive) | 0.0877 | -0.517 | 1.17 (inactive) |
